From PubChem BioAssay (NCI) come the findings set out here.

SMILES strings stand for the structures. Compounds without any hit were thinned out: in the full panel of roughly 83,000, 20% have a hit.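 Compound tested at a single concentration for 48 hours in 96-well plates; a percent growth value below 10 was scored as active.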 Values without a mark were called inactive. The source made the active and inactive calls.

This experiment relates to HOP-62 NSCLC. As to the kind of experiment: NCI-60 one-dose screen, 48 h (100 = growth as untreated, 0 = no growth, -100 = all killed). The following applies: 10 µM unless noted.
As to `Cc1ccc(C(=O)Nc2cc(-n3cnc(F)c3)cc(C(F)(F)F)c2)cc1C#Cc1cnc2cccnn12`, the growth is 85.7%.
Next, `O=C(N/N=C/c1ccc(-c2cccc([N+](=O)[O-])c2)s1)c1[nH]c2ccc(Br)cc2c1-c1ccccc1`: 64.4%; `Nc1cc2ccccc2c(=O)n1NC(=O)c1ccccc1`: 103%.
Next, `C[C@@H]1[C@H]2C[C@@H](C[C@H]1NCc1nc3ccccc3n1C1CCCCCC1)C2(C)C`: 88.3%; `COc1cc2cc(C(=O)N3C[C@@H](CCl)c4c3cc(OC(=O)N(CCC(=O)N3CCN(C)CC3)[C@H]3CCSSC3)c3ccccc43)[nH]c2c(OC)c1OC`: -17.8% (active).
With `Cc1cn(-c2cc(NC(=O)c3ccc(C)c(-n4cc(-c5cnc6cccnn56)nn4)c3)cc(C(F)(F)F)c2)cn1` the figure was 80.5%; with `Cn1cc(-c2cc(N)n3nc(-c4c[nH]c5ccc(F)cc45)cc3n2)c2cccnc21`, -85.9% (active).
For the molecule `FC(F)(F)c1cc2c(Cl)ncnc2n1CCN1CCOCC1`, the growth was 91.5%.
Next, `CCOC(=O)/C(F)=C/C1CC1C1CCN(C(=O)OC(C)(C)C)CC1` (stereo not drawn): 118%; `O=C(Nc1ccc(-c2ccc3c(c2)NC(=O)/C3=C\c2ccc[nH]2)cc1)Nc1cccc(Cl)c1`: -29.6% (active); `O=Cc1cncc(-c2ccc3ncnc(N4CCc5cc(F)c(Cl)cc54)c3c2)c1`: 51.9%.
With `Fc1ccc(F)c(CNc2nc(SCCN3CCOCC3)nc3c2cnn3CC(Cl)c2ccc(Br)cc2)c1` (stereo not drawn) the figure was 47.8%; with `Cc1nc(N)ncc1-c1ccc2ncnc(N3CCc4cc(F)c(Cl)cc43)c2c1`, 72.8%.
With `O=C(Cn1c(/C=C/c2ccc([N+](=O)[O-])cc2)nc2ccccc2c1=O)Nc1ccccc1` the figure was 49%.
`Nc1nc2cc(-c3ccc4ncnc(NCc5ccccc5)c4c3)ccc2o1`: the growth was -46.1% (active).
`COc1ccc(-c2nc3ccc(-c4nnc(SCc5ccccc5)o4)cc3[nH]2)cc1`: the growth was -72.7% (active).
Take `O=C(OCCOCCO)N(c1cccc(Br)c1)c1nc(SCCN2CCOCC2)nc2c1cnn2CC(Cl)c1ccc(Br)cc1` (stereo not drawn): the growth is 32.9%.
In the case of `Oc1ccc(Cl)c(Nc2nc(SCCN3CCOCC3)nc3c2cnn3CC(Cl)c2ccc(Br)cc2)c1` (stereo not drawn), the growth is 32.7%.
Next, `O=C1/C(=C/C=C/c2ccco2)SC(=S)N1CC(=S)C1C=CS(=O)(=O)C1` (stereo not drawn): 130%.
With `COC(=O)c1cc(C(=O)CBr)n2c1ccc1c3ccccc3ccc12` the figure was 48.9%; with `Cc1ccc(-c2cc(C(=O)N=Nc3c(O)[nH]c4ccc(F)cc34)c3ccccc3n2)cc1`, 6.08% (active).
Next, `Nc1cc(-c2c[nH]c3ccc(F)cc23)nc2cc(-c3c[nH]c4ccccc34)nn12`: 1.04% (active); `COc1cc(NC(=O)CSc2nnc(-c3ccc(-c4nc5ccc(Cl)cc5[nH]4)cc3)o2)cc(OC)c1OC`: 65.9%; `COc1ccc(C(=O)NNC(=O)CSc2nc3sc4c(c3c(=O)n2-c2ccc(Cl)cc2)CCCC4)cc1`: 18.7%.
For the molecule `CN(CCSSCCN1CCOCC1)C(=O)Oc1cc2c(c3ccccc13)[C@H](CCl)CN2C(=O)c1cc2cc(OCCCN3CCC3)ccc2[nH]1`, the growth is -64.7% (active).
Next, `O=C(Cc1c(-c2ccccc2[N+](=O)[O-])n(-c2ncnc3c2c(-c2ccccc2)c(-c2ccccc2)n3Cc2ccccc2)[nH]c1=O)c1ccc(Cl)c(Cl)c1`: 49.3%; `O=C(c1ccc(Cl)cc1)C1[C@H](c2ccccc2Cl)[C@@H](c2ccccc2)NC12C(=O)Nc1ccc(Br)cc12` (stereo partly drawn): -88% (active); `Cc1cccc(-c2ccccc2Oc2ccc3nnc(Cl)n3n2)c1`: 114%.
In the case of `CCC1(OC(=O)c2ccccc2SSCCOC(=O)CCCCC2SCC3NC(=O)NC32)C(=O)OCc2c1cc1n(c2=O)Cc2cc3ccccc3nc2-1` (stereo not drawn), the growth is 39.4%.
With `COc1ccc(/C=C/c2nc3ccccc3n3c(-c4cccc([N+](=O)[O-])c4)nnc23)cc1` the figure was 25.4%; with `Cc1ccc(C(=O)Nc2cc(-c3ccncc3)cc(C(F)(F)F)c2)cc1C#Cc1cnc2cccnn12`, 44.3%.
Next, `COc1ccc(N=Nc2c(N)nn3c(N)c(C#N)c(-c4ccccc4)nc23)cc1`: -1.62% (active); `N#Cc1ccc(C(=O)NNC(=O)CSc2nc3sc4c(c3c(=O)n2-c2ccc(Cl)cc2)CCCC4)cc1`: 7.62% (active); `CCCCCCCCc1ccc(C(=O)Nc2cccc(O)c2)cc1`: 101%.
Next, `COc1ccc(/C=C/C(=O)c2ccc(OC)c(S(N)(=O)=O)c2)c(C(F)(F)F)c1`: -5.21% (active).
Turning to `C#CCN(C)CCCOc1ccc(N(CC)C(=O)c2cc(C(C)C)c(O)cc2O)cc1Cl`, the growth is 26%.
Next, `CC1=C(C(=O)OCc2ccccc2)C(c2ccc(N(C)C)cc2)n2c(nc3ccccc32)N1` (stereo not drawn): 83.6%; `Cc1ccc(C2CC(c3ccc(NC(=O)Nc4ccccc4)cc3)=NN2c2ccc(S(N)(=O)=O)cc2)cc1` (stereo not drawn): -72.9% (active).
